Assay results: the supplement of paper PMC9694430
Where “and” joins values, the source holds several entries; their conditions need not be identical. Equal entries are not always repeated. Structures can show the parent of a compound that is named as a salt.

Each molecule was assayed on LOC_OS02G07810-cb001 (assay: thermal shift delta Tm vs DMSO control; higher = stronger stabilization (binding)). Conditions: 12.5 µM; protein concentration 2 µM.
Outline: (§1)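 Rice kinase domain constructs, made in E. coli and purified, were placed in 96-well plates at 2 μM in 19.5 μl of 100 mM potassium phosphate pH 7.5, 150 mM NaCl, 10% glycerol and 5 × SYPRO Orange, with compound in DMSO. A temperature ramp from 25°C to 95°C at 0.05°C/s was used for differential scanning fluorimetry. The melting temperature shift is a triplicate mean compared with DMSO-only protein, derived from Boltzmann fits.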
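Note: purified Escherichia coli-expressed rice kinase domain construct.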

Row | SMILES | thermal shift delta Tm
1 | C[C@H](CN(C)C)Oc1nc(Nc2cc3cccc(Cl)c3cn2)cnc1C#N | 0.31 °C
2 | CN1c2ccccc2C(=O)Nc2cnc(Nc3ccc(N4CCC(O)CC4)cc3)nc21 | 0.39 °C
3 | CCNc1nc(Nc2cc(F)c(C(=O)N3CCOCC3)cc2OC)ncc1C(F)(F)F | -0.04 °C
4 | COc1cc2ncnc(Nc3ccc(Oc4ccccc4)cc3C)c2cc1OC | -1.03 °C
5 | O=C1NC(=O)/C(=C/c2cccc(C(F)(F)F)c2)S1 | 0.46 °C
6 | COc1ccc(C(=O)Nc2sc3c(c2C(N)=O)CCCC3)cc1OC | 1.01 °C
7 | C#Cc1cccc(Nc2ncnc3cc(OCCOC)c(OCCO)cc23)c1 | 1.32 °C
8 | FC(F)(F)c1ccc(/C=C/c2nc(COc3ccc(CCCCn4ccnn4)cc3)co2)cc1 [Mubritinib (TAK 165)] | 0.23 °C
9 | CNC(=O)Nc1ccc(-c2nc(N3CC4CCC(C3)O4)c3cnn(C4CCC5(CC4)OCCO5)c3n2)cc1 | 1.7 °C
10 | CC(C)(C)NS(=O)(=O)c1cncc(-c2cc(F)c3nc(N)nn3c2)c1 | 1.06 °C
11 | C[C@@H]1CN(CC(=O)Nc2ccc3c(c2)Cc2cccc(-c4cc(=O)cc(N5CCOCC5)o4)c2S3)C[C@H](C)O1 | 0.97 °C
12 | COCCOc1ccc2c(c1)ncn2-c1ccc2cccc(N3CCC(N)CC3)c2n1 | 0.59 °C
13 | Cc1ccc(NC(=O)c2ccc(CN3CCN(C)CC3)cc2)cc1Nc1nc(-c2cccnc2)cs1 [Masitinib (AB1010)] | 0.34 °C
14 | Cn1cc(-c2cnn3c(N)c(Br)c([C@@H]4CCCNC4)nc23)cn1 | 2.88 °C
15 | COc1ccc(-c2cc3c(C)nc(N)nc3n([C@H]3CC[C@H](OCCO)CC3)c2=O)cn1 | 1.27 °C
16 | Cc1ccc(S(=O)(=O)/C=C/C#N)cc1 | 0.83 °C
17 | CCCS(=O)(=O)Nc1ccc(F)c(C(=O)c2c[nH]c3ncc(-c4ccc(Cl)cc4)cc23)c1F [Vemurafenib (PLX4032, RG7204)] | 2.03 °C
18 | C[C@@H](N)c1ccc(C(=O)Nc2ccnc3[nH]ccc23)cc1 | 0.79 °C
19 | O=C(NC1CCNCC1)c1n[nH]cc1NC(=O)c1c(Cl)cccc1Cl | 0.48 °C and 1.2 °C

Row | SMILES | thermal shift delta Tm
20 | NCC(=O)Nc1ccc(-n2nc(C(F)(F)F)cc2-c2ccc3c(ccc4ccccc43)c2)cc1 | 0.25 °C
21 | CCn1c(-c2nonc2N)nc2cnc(Oc3cccc(NC(=O)c4ccc(OCCN5CCOCC5)cc4)c3)cc21 | 0.95 °C
22 | COc1cc2c3cc1Oc1c(OC)c(OC)cc4c1[C@@H](Cc1ccc(O)c(c1)Oc1ccc(cc1)C[C@@H]3N(C)CC2)N(C)CC4 [Berbamine (dihydrochloride)] | -0.23 °C
23 | COc1cc2ncc(-c3ccccc3)nc2cc1OC [Tyrphostin AG 1296] | -0.01 °C
24 | C[C@H]1CNCCCN1S(=O)(=O)c1cccc2cncc(F)c12 [Ripasudil (K-115) hydrochloride dihydrate] | 1.1 °C
25 | N#Cc1c(NC(=O)c2cccc3ccccc23)sc2c1CCCC2 [JNK Inhibitor IX] | 0.12 °C
26 | CC(C)N(CCC(=O)c1ccc2ccccc2c1)Cc1ccccc1 | 0.33 °C
27 | COC(=O)c1ccc2c(c1)NC(=O)/C2=C(\Nc1ccc(N(C)C(=O)CN2CCN(C)CC2)cc1)c1ccccc1 [Nintedanib (BIBF 1120)] | 0.27 °C
28 | Nc1ccc(-c2ccc3ncc4ccc(=O)n(-c5cccc(C(F)(F)F)c5)c4c3c2)cn1 [Torin 2] | 0.19 °C
29 | COc1ccc2c(Oc3ccc(NC(=O)c4c(C)n(CC(C)(C)O)n(-c5ccccc5)c4=O)nc3)ccnc2c1 | 1.3 °C
30 | COc1ncc(-c2ccc3nccc(-c4ccnnc4)c3c2)cc1NS(=O)(=O)c1ccc(F)cc1F | 1.43 °C
31 | Cc1c[nH]c(/C=C2\C(=O)Nc3ccccc32)c1CCC(=O)O | -0.06 °C
32 | Cc1cc(Nc2cc(Cl)nc(Oc3ccc([N+](=O)[O-])cc3)n2)n[nH]1 [Autophinib] | -0.12 °C
33 | O=C(c1ccc(/C=C/c2n[nH]c3ccccc23)cc1)N1CCNCC1 | 0.73 °C
34 | COc1ccc(CNC(=O)Nc2ncc([N+](=O)[O-])s2)cc1 | 1.25 °C
35 | Cc1cc2c(F)c(Oc3ncnn4cc(OC[C@@H](C)O)c(C)c34)ccc2[nH]1 | 0.7 °C
36 | C=CC(=O)Nc1cccc(Oc2nc(Nc3ccc(N4CCN(C)CC4)cc3)nc3ccsc23)c1 | 1.13 °C
37 | O=c1cc(N2CCOCC2)oc2c(-c3ccc4c(c3)OCCO4)csc12 | -0.78 °C
38 | c1nc2c(NC3CCCCC3)nc(Nc3ccc(N4CCOCC4)cc3)nc2[nH]1 [Reversine] | -0.13 °C

Each molecule was assayed on LOC_OS02G08530-cb003 in the same assay as above. Conditions: 12.5 µM; protein concentration 2 µM.
Outline: as §1

Row | SMILES | thermal shift delta Tm
39 | C[C@H](CN(C)C)Oc1nc(Nc2cc3cccc(Cl)c3cn2)cnc1C#N | 1.68 °C
40 | CN1c2ccccc2C(=O)Nc2cnc(Nc3ccc(N4CCC(O)CC4)cc3)nc21 | 0.74 °C
41 | CCNc1nc(Nc2cc(F)c(C(=O)N3CCOCC3)cc2OC)ncc1C(F)(F)F | 1.3 °C
42 | COc1cc2ncnc(Nc3ccc(Oc4ccccc4)cc3C)c2cc1OC | 0.5 °C
43 | O=C1NC(=O)/C(=C/c2cccc(C(F)(F)F)c2)S1 | 0.44 °C
44 | COc1ccc(C(=O)Nc2sc3c(c2C(N)=O)CCCC3)cc1OC | 2.12 °C
45 | C#Cc1cccc(Nc2ncnc3cc(OCCOC)c(OCCO)cc23)c1 | 1.16 °C
46 | FC(F)(F)c1ccc(/C=C/c2nc(COc3ccc(CCCCn4ccnn4)cc3)co2)cc1 [Mubritinib (TAK 165)] | 0.63 °C
47 | CNC(=O)Nc1ccc(-c2nc(N3CC4CCC(C3)O4)c3cnn(C4CCC5(CC4)OCCO5)c3n2)cc1 | 1.49 °C
48 | CC(C)(C)NS(=O)(=O)c1cncc(-c2cc(F)c3nc(N)nn3c2)c1 | 0.86 °C
49 | C[C@@H]1CN(CC(=O)Nc2ccc3c(c2)Cc2cccc(-c4cc(=O)cc(N5CCOCC5)o4)c2S3)C[C@H](C)O1 | 0.73 °C
50 | COCCOc1ccc2c(c1)ncn2-c1ccc2cccc(N3CCC(N)CC3)c2n1 | 3.85 °C
51 | Cc1ccc(NC(=O)c2ccc(CN3CCN(C)CC3)cc2)cc1Nc1nc(-c2cccnc2)cs1 [Masitinib (AB1010)] | 0.9 °C
52 | Cn1cc(-c2cnn3c(N)c(Br)c([C@@H]4CCCNC4)nc23)cn1 | 0.14 °C
53 | COc1ccc(-c2cc3c(C)nc(N)nc3n([C@H]3CC[C@H](OCCO)CC3)c2=O)cn1 | 1.09 °C
54 | Cc1ccc(S(=O)(=O)/C=C/C#N)cc1 | 1.24 °C
55 | CCCS(=O)(=O)Nc1ccc(F)c(C(=O)c2c[nH]c3ncc(-c4ccc(Cl)cc4)cc23)c1F [Vemurafenib (PLX4032, RG7204)] | 1.07 °C
56 | C[C@@H](N)c1ccc(C(=O)Nc2ccnc3[nH]ccc23)cc1 | 0.76 °C
57 | O=C(NC1CCNCC1)c1n[nH]cc1NC(=O)c1c(Cl)cccc1Cl | 0.49 °C and 0.58 °C

Row | SMILES | thermal shift delta Tm
58 | NCC(=O)Nc1ccc(-n2nc(C(F)(F)F)cc2-c2ccc3c(ccc4ccccc43)c2)cc1 | 0.42 °C
59 | CCn1c(-c2nonc2N)nc2cnc(Oc3cccc(NC(=O)c4ccc(OCCN5CCOCC5)cc4)c3)cc21 | 1.19 °C
60 | COc1cc2c3cc1Oc1c(OC)c(OC)cc4c1[C@@H](Cc1ccc(O)c(c1)Oc1ccc(cc1)C[C@@H]3N(C)CC2)N(C)CC4 [Berbamine (dihydrochloride)] | 1.1 °C
61 | COc1cc2ncc(-c3ccccc3)nc2cc1OC [Tyrphostin AG 1296] | 1.3 °C
62 | C[C@H]1CNCCCN1S(=O)(=O)c1cccc2cncc(F)c12 [Ripasudil (K-115) hydrochloride dihydrate] | 0.65 °C
63 | N#Cc1c(NC(=O)c2cccc3ccccc23)sc2c1CCCC2 [JNK Inhibitor IX] | 0.47 °C
64 | CC(C)N(CCC(=O)c1ccc2ccccc2c1)Cc1ccccc1 | -1.55 °C
65 | COC(=O)c1ccc2c(c1)NC(=O)/C2=C(\Nc1ccc(N(C)C(=O)CN2CCN(C)CC2)cc1)c1ccccc1 [Nintedanib (BIBF 1120)] | 3.05 °C
66 | Nc1ccc(-c2ccc3ncc4ccc(=O)n(-c5cccc(C(F)(F)F)c5)c4c3c2)cn1 [Torin 2] | 1.53 °C
67 | COc1ccc2c(Oc3ccc(NC(=O)c4c(C)n(CC(C)(C)O)n(-c5ccccc5)c4=O)nc3)ccnc2c1 | 0.98 °C
68 | COc1ncc(-c2ccc3nccc(-c4ccnnc4)c3c2)cc1NS(=O)(=O)c1ccc(F)cc1F | 0.74 °C
69 | Cc1c[nH]c(/C=C2\C(=O)Nc3ccccc32)c1CCC(=O)O | 3.9 °C
70 | Cc1cc(Nc2cc(Cl)nc(Oc3ccc([N+](=O)[O-])cc3)n2)n[nH]1 [Autophinib] | 0.84 °C
71 | O=C(c1ccc(/C=C/c2n[nH]c3ccccc23)cc1)N1CCNCC1 | 4.1 °C
72 | COc1ccc(CNC(=O)Nc2ncc([N+](=O)[O-])s2)cc1 | 1.46 °C
73 | Cc1cc2c(F)c(Oc3ncnn4cc(OC[C@@H](C)O)c(C)c34)ccc2[nH]1 | 1.17 °C
74 | C=CC(=O)Nc1cccc(Oc2nc(Nc3ccc(N4CCN(C)CC4)cc3)nc3ccsc23)c1 | 2.66 °C
75 | O=c1cc(N2CCOCC2)oc2c(-c3ccc4c(c3)OCCO4)csc12 | 0.62 °C
76 | c1nc2c(NC3CCCCC3)nc(Nc3ccc(N4CCOCC4)cc3)nc2[nH]1 [Reversine] | 4.69 °C
